From publication PMC5540273 (PLoS ONE, 2017)

What follows are compounds tested on p38-delta. Conditions: concentration: 1 μM, replicates: in singlicate; n = 1.
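Further: KINOMEscan kinase panel screen.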

SMILES	%Inh [%]
CN1CCN(Cc2cccc(-c3ccc4c(Nc5ccc(Oc6ccccc6)cc5)ccnc4c3)c2)CC1 [GW578342]	37
O=C(Nc1ccccc1F)NC1CCN(c2ccnc(Nc3ccc(F)cc3)n2)CC1 [GSK1379800]	45
Cl.c1ccc(-c2ccc3c(Nc4ccc5[nH]ncc5c4)ccnc3c2)nc1 [GW440137]	38
CCn1c(-c2nonc2N)nc2c(C#CC(C)(C)O)nc(OC[C@H](N)c3ccccc3)cc21 [GSK943949]	0
O=C(Nc1cccc(-c2nn3ccccc3c2-c2ccnc(Nc3cccc(C(F)(F)F)c3)n2)c1)c1c(F)cccc1F [GSK292658]	24
Cn1cc(-c2ccc3c(c2)CCN3C(=O)Cc2cccc(F)c2)c2c(N)ncnc21 [GSK2603358]	52
COc1cc(Nc2nccc(N3CCC(NC(=O)c4cc5ccccc5s4)C3)n2)cc(OC)c1OC (stereo not shown) [GSK1379760]	15
COCCOCCOc1cc2ncc3c4ccc(C#N)cc4[nH]c3c2cc1OC	0
Cl.Cl.NCC(NC(=O)c1cc(-c2ccccc2)c(-c2ccnc3[nH]ccc23)s1)c1ccccc1 (stereo not shown) [GSK1321561]	47
COc1cc(Nc2nccc(-c3c(-c4cccc(NC(=O)c5c(F)cccc5F)c4)nn4ncccc34)n2)cc(OC)c1OC [GSK327238]	52
CN(C)S(=O)(=O)c1cc(-c2ccc3nccc(-c4cccc(S(N)(=O)=O)c4)c3c2)cnc1N [GSK1669921]	44
Cl.Cl.NCC(NCc1ccc(-c2ccnc3[nH]ccc23)s1)c1ccccc1 (stereo not shown) [GSK1321565]	3
Cc1ccc(S(=O)(=O)Nc2ccc(Nc3nccc(Nc4cccc5[nH]ncc45)n3)cc2)cc1 [GSK581271]	46
CC(=O)Nc1nc2cnc(Nc3cc(NC(=O)c4cccc(C5(C#N)CC5)c4Cl)ccc3C)nc2s1	17
CNC(=O)c1ccccc1Nc1nc(Nc2ccc(N3CCOCC3)cc2)ncc1Cl.Cl [GSK1576028]	0
Cc1ccc(C(=O)N2CC[C@@H](O)C2)cc1-n1c(C)cc(OCc2ccc(F)cc2F)c(Br)c1=O	7
COc1ccc(Nc2nccc(N3CCC(NC(=O)Nc4cccc(OC)c4)C3)n2)cc1 (stereo not shown) [GSK1379742]	29
Cl.Cl.NCC(C(=O)Nc1cc(Br)c(-c2ccnc3[nH]ccc23)s1)c1ccccc1 (stereo not shown) [GSK1269851]	17
Oc1cc(Nc2ccnc3cc(I)ccc23)ccc1F [GW552771]	27

SMILES	%Inh [%]
COc1ccc(Nc2nccc(NCCNC(=O)c3cc4ccccc4s3)n2)cc1 [GSK1379896]	11
CCS(=O)(=O)c1ccc(OC)c(Nc2nccc(-c3c(-c4cccc(NC(=O)c5c(F)cccc5F)c4)nn4ncccc34)n2)c1 [GSK326180]	47
COc1cccc(C(=O)Nc2cccc(Oc3ccc4nc(NC(=O)C5CC5)cn4n3)c2)c1	32
CN(C)Cc1ccc(-c2ccc3c(Nc4ccc(Oc5ccccn5)cc4)ccnc3c2)o1 [GW567148]	38
Clc1ccc(-c2nn3ncccc3c2-c2ccnc(Nc3ccc4c(c3)OCCO4)n2)cc1 [GW829116]	13
Cl.c1ccc(-c2ccc3c(Nc4ccc5[nH]ccc5c4)ccnc3c2)nc1 [GW440138]	41
Fc1ccc(-c2ncn(C3CCNCC3)c2-c2ccnc(Oc3ccc(-c4ccccc4)cc3)n2)cc1 [SB-245391]	0
O=C(Nc1cccc(Oc2ccc3nc(NC(=O)C4CC4)cn3n2)c1)c1ccccc1C(F)(F)F	17
COc1cccc(C2=C(Nc3ccc(Cl)c(C(=O)O)c3)C(=O)NC2=O)c1 [SB-390769]	45
Cc1ccc(C(=O)Nc2ccc(Nc3ccnc4cc(-c5nccs5)ccc34)cc2O)cc1.Cl [GW494702]	21
Cc1ccc(C)c(NC(=O)NC2CCN(c3ccnc(Nc4ccc(F)cc4)n3)C2)c1 (stereo not shown) [GSK1379720]	45
COc1ccc(-c2coc3ccc(-c4nnc(SCc5ccc(OC)c(C(F)(F)F)c5)o4)cc23)cc1	6
COc1cc(Nc2ncc3c(C)nc(-c4cc5ccccc5[nH]4)n3n2)cc(OC)c1OC [GW869516]	0
O=C(NC1CCN(c2ccnc(Nc3ccc(F)cc3)n2)C1)c1cc2ccccc2s1 (stereo not shown) [GSK1379716]	45
Cn1cc(-c2ccc3c(c2)CCN3C(=O)Cc2cccc(Cl)c2)c2c(N)ncnc21 [GSK2606590]	57
COC(=O)Nc1nc2ccc(Oc3ccc(NC(=O)Nc4cc(C(F)(F)F)ccc4F)cc3)cc2n1C.Cl [GW692089]	0
O=C(O)C(F)(F)F.O=C(O)C(F)(F)F.O=c1[nH]ccc2nc(N[C@@H]3CCCNC3)nc(Nc3ccc(S(=O)(=O)N4CCOCC4)cc3)c12 [GSK2177277]	57
CCn1c(-c2nonc2N)nc2c(C#CC(C)(C)O)ncc(OCCCCN)c21.O=C(O)C(F)(F)F.O=C(O)C(F)(F)F [GSK507274]	27
